High-throughput results as filed in PubChem.
Most compounds without a hit are left out; they make up all but 3.5% or so of the library.
FBW7 act: FBW7 E3 ligase activators, primary screen, biochemical, AlphaScreen, human; AlphaScreen FBW7–phospho-cyclin E peptide binding, activator screen; normalized activity (activation), % at 26.1 µM; hit rate 0.13% among 650,000; AID 1259310, 2017; in the data active = normalized activity above about 1.9%;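 also: purified mutant Fbw7 with reduced substrate affinity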
Target sequence (Q969H0 whole entry, looked up): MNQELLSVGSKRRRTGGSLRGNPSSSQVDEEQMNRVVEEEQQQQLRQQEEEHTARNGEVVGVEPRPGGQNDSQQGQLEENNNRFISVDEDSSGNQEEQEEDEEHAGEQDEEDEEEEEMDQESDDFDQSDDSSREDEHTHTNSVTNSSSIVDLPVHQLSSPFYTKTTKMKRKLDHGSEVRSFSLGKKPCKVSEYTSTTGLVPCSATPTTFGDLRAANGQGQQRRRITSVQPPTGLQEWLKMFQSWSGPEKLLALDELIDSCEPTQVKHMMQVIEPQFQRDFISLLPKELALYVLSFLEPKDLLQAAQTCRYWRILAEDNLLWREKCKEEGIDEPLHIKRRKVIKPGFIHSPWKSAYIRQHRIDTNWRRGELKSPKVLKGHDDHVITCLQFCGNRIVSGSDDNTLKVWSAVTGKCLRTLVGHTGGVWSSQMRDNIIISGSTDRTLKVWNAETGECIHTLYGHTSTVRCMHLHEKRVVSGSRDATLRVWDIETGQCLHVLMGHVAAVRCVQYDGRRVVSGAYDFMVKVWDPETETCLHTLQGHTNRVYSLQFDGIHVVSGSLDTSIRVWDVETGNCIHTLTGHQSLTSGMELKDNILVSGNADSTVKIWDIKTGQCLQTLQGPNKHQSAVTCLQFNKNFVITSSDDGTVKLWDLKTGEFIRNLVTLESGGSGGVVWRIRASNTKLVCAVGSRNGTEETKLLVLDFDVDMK
MITF primary: MITF inhibitors, primary screen, biochemical, AlphaScreen, human; Microphthalmia-associated transcription factor (Homo sapiens), O75030; AlphaScreen MITF homodimerization, bead proximity signal; inhibition, % at 2.6 µM; hit rate 0.91% among 650,000; AID 1259374, 2018; in the data active = inhibition above about 50%;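 also: 0% = vehicle wells with protein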
GPR151 ag: activators of human GPR151, primary screen, cell-based, PathHunter beta-arrestin, luminescence; activation, % at 11.2 µM; PathHunter beta-arrestin GPR151 cells; hit rate 1% among 650,000; in the data active = activation above about 4.9%;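 also: 0% = median of compound wells and 100% = cells with positive control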
TEAD-YAP block: TEAD-YAP interaction inhibition, primary screen, TEAD-YAP interaction inhibitor project, luminescence, HEK-TIYL cells; TEAD-Gal4/YAP UAS-luciferase luminescence; inhibition, % at 9.12 µM; hit rate 1.4% among 640,000; AID 1259422, 2018; in the data active = inhibition above about 32%;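 also: 0% = median of test compound wells and 100% = reference inhibitor wells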
GPR151 conf act: GPR151 activators, triplicate retest, confirmation, cell-based, PathHunter beta-arrestin, luminescence | shares compounds with GPR151 ag | GPR151 PathHunter beta-arrestin cells, 90 min; % of EA-reagent control over plate median | activation, % at 11.2 µM | 6,700 tested, under 10 active | AID 1508609, 2020;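 active = mean percent activation across replicates above the confirmation screen cutoff of 4.91%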
GPR119 counter: GPR119 activators in beta-arrestin cells, counter-screen for GPR151 activator project, cell-based, PathHunter beta-arrestin, luminescence, triplicate; shares compounds with GPR151 ag; 90 min; 0 = compound-well median, 100 = enzyme-acceptor control; activation, % at 11.2 µM; hit rate 0.3% among 6,700;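 active = mean percent activation in the counterscreen above 29.09%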;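 also: counterscreen on off-target GPR119 to flag nonselective hits from the GPR151 activator screen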
An asterisk follows results filed as active; nt = no result shown; ! = not confirmed by another sample.

SMILES | FBW7 act | MITF primary | GPR151 ag | TEAD-YAP block | GPR151 conf act | GPR119 counter
O=S(=O)(Nc1cccc(N2CCC(NC3CCCC3)CC2)c1)c1ccc(F)cc1 | 0 | -28 | 0 | 4 | nt | nt
CC(=O)NNc1cccc(Cl)c1 | 0 | -10 | 6.1* | 4 | 0 | -3
CCNS(=O)(=O)c1cc(N(C)S(=O)(=O)c2ccc(Cl)cc2)c(C)cc1C | 0 | -13 | -1 | -1 | nt | nt
COc1ccc(-c2nc(NCCc3ccc(O)cc3)c3ncn(-c4ccccc4)c3n2)cc1 | 0 | 17 | 2 | 24 | nt | nt
CN(CCOc1ccccc1)Cc1nc(-c2ccccc2)no1 | 0 | 11 | 9.5* | -5 | 0 | -8
O=C(Oc1ccc2c(-c3cc4ccccc4oc3=O)cc(=O)oc2c1)C1CC1 | 0 | -2 | 9.2* | 8 | 0 | 1
CC(=O)N1CC(C)Oc2cc(S(=O)(=O)Nc3ccccc3Cl)ccc21 (stereo not given) | 0 | 0 | 1 | 4 | nt | nt
COCc1ccc(CN2CCc3nnc(CCNC(=O)Cc4ccc(F)cc4)n3CC2)o1 | 0 | 5 | 1 | 9 | nt | nt
Cc1sc2ncnc(Nc3ccncc3)c2c1C | 0 | 4 | 5.3* | 8 | 0 | 20
Cc1cc2nc(-c3cc(NC(=O)c4cccnc4)ccc3Cl)oc2cc1C | 0 | -3 | 5.3* | -9 | 0 | 13
Cc1ccc(C(=O)ON2C(=O)c3ccccc3C2=O)cc1C | 0 | 10 | 7.6* | -5 | 0 | 15
Cc1nnc2ccc(SCC(=O)NCc3csc(-c4cccs4)n3)nn12 | -1 | -11 | 5.6* | -27 | 1 | 16
Cc1cccc(CN2CCC(N3CCC[C@H]3CO)CCC2=O)c1 (stereo not given in full) | 0 | -2 | 11* | 5 | 0 | -7
CC1CCCCN1CCNC(=O)C1(S(=O)(=O)c2ccc(Cl)cc2)CC1 (stereo not given) | 0 | 3 | 6.7* | -4 | 0 | 16
Cc1ccc(-c2ncn(-c3ccc(Nc4ncc(F)c(-c5cc(N6CCOCC6)cc(C(F)(F)F)c5)n4)cc3)n2)cn1 | 0 | 8 | 1 | 3 | nt | nt
COc1ccc(/C=C2/SC(=S)N(NS(=O)(=O)c3ccccc3)C2=O)cc1 | 0 | -7 | 1 | -2 | nt | nt
CCOCC(=O)Nc1ccc(-c2cn3nc(OC)ccc3n2)cc1 | 0 | 9 | -3 | 4 | nt | nt
CCC(=O)c1ccc(OCC(O)CN(CC)CC)cc1 (stereo not given) | 0 | 4 | 0 | -8 | nt | nt
Cc1ccc(OCCCCn2cncn2)c(I)c1 | 0 | -19 | 1 | -30 | nt | nt
Cc1ccc(C(=O)NCc2ccc(S(N)(=O)=O)cc2)cc1C | -1 | 6 | 2 | 1 | nt | nt
COc1cc(NC(=O)CSc2nnnn2-c2ccc(OC)c(OC)c2)cc(OC)c1 | 0 | 1 | 5.0* | 3 | 0 | 1
CN(C)CCCn1c(SCC(N)=O)nnc1-c1ccncc1 | 0 | 8 | -1 | 3 | nt | nt
OCC1CCCN(c2ncnc3sccc23)C1 (stereo not given) | 0 | -2 | 3 | -9 | nt | nt
CCOc1ccc(Cl)cc1S(=O)(=O)N1CCN(c2ccccc2)CC1 | 1 | 7 | -1 | 7 | nt | nt
COc1ccccc1OCCOCCN1CC(C)OC(C)C1 (stereo not given) | 1 | 27 | -1 | -7 | nt | nt
SMILES | FBW7 act | MITF primary | GPR151 ag | TEAD-YAP block | GPR151 conf act | GPR119 counter
Cn1c(=O)c(C(=O)CS(=O)(=O)O)c2c3c(cccc31)C(=O)c1ccccc1-2 | 0 | -4 | 0 | 4 | nt | nt
O=C(Nc1ccc(O)c(C(=O)O)c1)c1ccc(Br)cc1 | 0 | 5 | -2 | 5 | nt | nt
Brc1ccc(C2N(c3ccccc3)CCN2c2ccccc2)s1 | 0 | 0 | 0 | -17 | nt | nt
COc1cc(NC(=O)c2cnc(-c3csc4ccccc34)s2)cc(OC)c1OC | 0 | 5 | 5.1* | 10 | 0 | 2
Cc1ccc(C(=O)N/C(=C/c2ccco2)C(=O)Nc2ccc(C)cc2C)cc1 | 0 | 25 | 5.1* | -5 | -1 | -10
COc1ccc(N2C(=O)c3cccnc3C2Nc2ccc(F)cc2)cc1 (stereo not given) | 0 | -12 | -1 | -5 | nt | nt
COc1ccc2nccnc2c1[N+](=O)[O-] | 0 | -6 | 13* | -3 | 1 | -4
CCN(C(=O)C1CCCN1S(=O)(=O)c1cccc2nsnc12)c1cccc(C)c1 (stereo not given) | 0 | 17 | 8.2* | 7 | -1 | 2
COc1ccc(CCN2C(=O)c3ccc(Oc4ccc(Nc5ncnc6ccccc56)cc4)cc3C2=O)cc1OC | 0 | 18 | 6.6* | 97* | 3 | 26
Cc1cc(C)n2nc(C(=O)N/N=C/c3ccccc3)nc2n1 | 0 | -1 | 10* | -4 | -1 | -8
COc1ccc2nc(NC(=O)c3cc(Br)ccc3Cl)sc2c1 | 0 | 1 | -1 | -18 | nt | nt
Cc1oc2c(cc(NS(=O)(=O)c3cccc([N+](=O)[O-])c3)c3ccccc32)c1C(=O)OCc1ccccc1 | 0 | 3 | 1 | -27 | nt | nt
CCn1c(SCC(=O)Nc2ccc(C(N)=O)cc2)nnc1-c1ccco1 | 1 | 5 | 6.8* | 26 | 0 | 13
O=C(CCCl)Nc1ncc(Cc2ccccc2)s1 | 0 | 8 | 1 | -1 | nt | nt
O=C1NCC(O)=C1C=NCCO | 0 | 11 | 6.2* | 3 | 1 | 3
CCOC(=O)c1sc(NC(=O)C2CC2)nc1C | 0 | -5 | 13* | 8 | 1 | 5
COc1ccc(C(=O)N(C)c2ccccc2)cc1S(=O)(=O)N1CCCC1 | 0 | 4 | 5.2* | -5 | 0 | 0
Cn1c(=O)c2c(ncn2CCn2cnc3c2c(=O)n(C)c(=O)n3C)n(C)c1=O | 0 | 2 | -2 | 1 | nt | nt
c1cc(-n2cnc3c(Nc4ccc5c(c4)OCO5)nc(NCc4ccc5c(c4)OCO5)nc32)cs1 | 0 | 1 | -1 | -47 | nt | nt
CNC(=O)CCC(=O)N1CCOc2ccc(Cl)cc21 | 1 | 4 | 7.2* | 2 | 1 | -5
O=S(=O)(NCC(c1ccco1)S(=O)(=O)c1ccc(F)cc1)c1cccs1 (stereo not given) | 0 | -5 | 11* | 3 | 0 | -4
CNc1ncccc1-c1nc2cc(C)ccc2o1 | 0 | -8 | -1 | -42 | nt | nt
